Bioassay records from PubChem.
Tg IFNy HTS = blocks Toxoplasma gondii growth in the presence of IFN-gamma; 69,000 tested, 3.8% active; Toxoplasma gondii growth in IFN-gamma-treated host cells; stronger effect = lower value; activity change, negative = inhibition, % (concentration not given with the values); in the data active = activity change below about -70%, passing the limit was not always enough;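 note: host cells are HeLa cells infected with Toxoplasma gondii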
Starred values were filed as active, the others as inactive; i = inactive; ! = not confirmed by another sample. The full list was thinned out, with hits kept by preference.

SMILES	Tg IFNy HTS
Cn1cccc1CNCCCSc1ncccn1	26.8
Cc1ccccc1CSCC(=O)Nc1c[nH]c(=O)[nH]c1=O	14.9
CC(=O)c1sc(C2CCN(C(=O)CN3C(=O)c4ccccc4S3(=O)=O)CC2)nc1C	-3.4
COc1cccc(CC(=O)NCC2C3=C(CCCC3)c3cc(OC)c(OC)cc32)c1 (centres undefined)	13.8
O=C(NCc1cnn2ccccc12)c1ccccc1Cl	-3.5
NS(=O)(=O)c1ccc(CCn2cnnc2)cc1	-2.7
Cc1oncc1C(=O)NCc1cc(=O)n2c(n1)CN(CC(C)C)CCC2	9.3
Cc1cccc(CN2CCOCC3(CCN(c4ccccn4)C3)C2)n1 (centres undefined)	-42.8
N#Cc1ccc(-c2ccc([C@@H]3[C@@H]4CN(Cc5cocn5)C[C@H]3N4)cc2)cc1	-46.1
Cc1ccc(-n2ncc3c(-n4nc(C)cc4NC(=O)CCC4CCCC4)ncnc32)c(C)c1	-30.8
Cc1cc(C)nc(SCc2ccc(C(=O)Nc3nccs3)cc2)n1	-88.5*
CC1c2ncc(COCC(=O)N3CCCC3)n2CCN1C (centres undefined)	59.6
Cc1nc(C(C)C)sc1C(=O)N(C)Cc1nc(-c2ccccn2)no1	-5.4
COc1ccc(NC2=NC(c3ccc(Cl)cc3)n3c(nc(C)cc3=O)N2)cc1 (centres undefined)	-85.5*
O=C1c2cccc(O)c2C(=O)c2c(O)cccc21	11.6
CS(=O)(=O)N1CC(c2ncn3ccccc23)C1	26.1
CCc1ccc(S(=O)(=O)N2CCc3nc(-c4cccc(OC)c4)sc3C2)cc1	-46.3
C=CCN1C(=O)COC2(CCN(Cc3cnn(C)c3)CC2)C1C (centres undefined)	-78.2*
CS(=O)(=O)N(CCCC(=O)N1CCC(C(N)=O)CC1)c1cccc(Cl)c1	15.2
COC(=O)c1c(NCCc2c[nH]c3ccccc23)c2cc(F)ccc2[nH]c1=O	-99.4*
CS(=O)(=O)N1CCC2(CC1)CCn1c(C3CC3)cnc12	50.4
CCc1ccc(CN2CC[C@H]3CN(C4CCOCC4)CCO[C@@H]3C2)o1	-7.1
COC(=O)c1c(NCC2CCCO2)c2cccc(Cl)c2[nH]c1=O (centres undefined)	14.8
O=C(CCC(=O)N1CCCC(c2ccccc2)CC1)NC1CCCC1 (centres undefined)	22.0
Cc1cc(C(=O)N2CCc3c(nc(N)[nH]c3=O)C2)sc1-c1ccccc1	-10.1
SMILES	Tg IFNy HTS
Cc1ncc(C(=O)N2CCCC(N(C)CCN(C)C)C2)c(-c2ccccc2)n1 (centres undefined)	-4.9
CC(=O)N1CCOCC12CCN(Cc1csc(C)n1)CC2	2.2
C[C@@H]1CCCCO[C@@H](CN(C)Cc2ccc(Cl)c(Cl)c2)[C@@H](C)CN([C@H](C)CO)C(=O)c2cc(NS(=O)(=O)c3cccs3)ccc2O1	-44.6
CCC(Sc1ncc(-c2ccccc2)nn1)C(=O)Nc1sc2c(c1C#N)CCCC2 (centres undefined)	150.0
COc1ccc(Cl)cc1NC(=O)c1nc(Nc2ccccc2)c2ccccc2n1	83.7
O=C(O)C1CC(N2CCOCC2)CCN1C(=O)c1ccoc1 (centres undefined)	-4.9
CC(C)(COC(=O)Nc1ccc(Cl)cc1)n1cccc1	10.0
O=C(c1cc2cccnc2n(Cc2ccccc2F)c1=O)N1CCCC1	68.5
COc1ccccc1Cn1ncc2c1CCCC2NC(=O)c1cc(-c2cccs2)no1 (centres undefined)	-76.7*
Cc1oc(-c2ccc(C(=O)NCC3CCCO3)cc2)nc1CN1CCN(c2ccccc2)CC1 (centres undefined)	94.6
Cc1cc(F)ccc1S(=O)(=O)NCCc1sc(-c2ccc(Cl)cc2)nc1C	361.8
CCCS(=O)(=O)N1C[C@H](OCc2cccnc2)[C@@H]2OCCC[C@@H]21	3.3
Cc1ccc(-c2nc(CN3CCN(C(=O)Nc4cccc(C)c4C)CC3)c(C)o2)cc1	-0.8
Fc1cccc(-c2nnn3c2COC(CNCc2ccsc2)C3)c1 (centres undefined)	-17.9
COc1ccc(-c2nc3c(s2)CN(C(=O)Nc2ccc(C)c(C)c2)CC3)cc1OC	-82.8*
COc1cc(OC)cc(C(=O)NCCc2csc(-c3ccc(F)cc3)n2)c1	27.5
CCNc1ncc(CN(C)Cc2cccc3ncccc23)cn1	-30.4
CC(=O)Nc1cccc(C(=O)N(Cc2ccsc2)CC2CCCO2)c1 (centres undefined)	149.7
CCc1cc(=O)n2[nH]c(C3CCN(C(=O)CCc4cc(OC(C)C)no4)C3)cc2n1 (centres undefined)	11.7
COc1ccc(C)cc1NC(=O)Cn1ncc2c(N3CCN(c4ccccn4)CC3)ncnc21	116.2
Cc1ccc(S(=O)(=O)Nc2ccc3c(c2)C(=O)N([C@H](C)CO)C[C@H](C)[C@H](CN(C)S(=O)(=O)c2cccs2)OCCCC[C@@H](C)O3)cc1	-18.6
O=C(c1ccncc1)N1CCC2(C1)c1ccccc1S(=O)(=O)N2Cc1ccccc1 (centres undefined)	1.0
COc1ccc(NC(=O)N2CCCC(O)(CN(C)C)CC2)cc1Cl (centres undefined)	-0.3
COc1ccc(CN2CCC=C(C3CCCCN3C(C)=O)C2)cc1 (centres undefined)	-41.8
COCCNC(=O)C1CCCN(C2CCN(C(=O)c3cscn3)CC2)C1 (centres undefined)	0.8
SMILES	Tg IFNy HTS
CCOc1ccccc1-c1nc(Cn2ccn3nc(-c4ccccc4OC)cc3c2=O)c(C)o1	i
CC(=O)N1[C@H](CN2CCCC2)C[C@H]2CN(Cc3ccc(C)o3)CC[C@H]21	-79.9*
CCn1nc(C)cc1C(=O)N1CCOC2CCC1C2OC (centres undefined)	46.4
C=CCn1c(=O)c(C(=O)NCc2ccc(C)cc2)c(O)c2ccccc21	138.6
Cc1ccc(Nc2nc(C(=O)NCCC(C)C)nc3ccccc23)cc1	-87.2*
Nc1nc(=S)c2ncn([C@@H]3O[C@H](CO)[C@@H](O)[C@H]3O)c2[nH]1	-77.5*
CS(=O)(=O)Cc1ncn2c1CN(C(=O)NCc1ccccc1)CCC2	65.0
CS(=O)(=O)c1cc(Cl)cnc1C1CCN(C(=O)Cc2cn3ccsc3n2)CC1	41.5
Cc1ccc(Nc2nc(C(=O)NC(C)C)nc3ccccc23)cc1	-78.8*
COc1ccccc1N1CCN(C(=O)Nc2ccc(F)cc2)CC1	-21.9
CC(C)(C)c1cc(-c2cc(C(F)(F)F)[nH]n2)c2c(c1)C(C)(C)CC2	-87.4*
CN(C)S(=O)(=O)c1ccc2c(c1)cc(C(=O)NCCCc1ccccc1)n2Cc1ccncc1	-44.9
C[C@@H]1CN([C@@H](C)CO)C(=O)c2c(c3ccccc3n2C)-c2ccccc2CO[C@@H]1CN(C)C(=O)[C@@H](Cc1ccccc1)N(C)C	-31.1
CO[C@H]1/C=C\C=C(/C)C(=O)NC2=CC(=O)C(NCCN(C)C)=C(C[C@@H](C)C[C@H](OC)[C@H](O)[C@@H](C)/C=C(\C)[C@@H]1OC(N)=O)C2=O	-81.8*!
Cc1ccc(NC(=O)CN2C(=O)CCc3cc(S(=O)(=O)N4CCC(C)CC4)ccc32)nc1	-15.1
COc1coc(CN2CCCC(CCc3ccccc3C)C2)cc1=O (centres undefined)	-13.9
O=C(O)c1ccc(C(F)(F)F)[nH]c1=O	-16.3
CO[C@@H]1[C@H](N(C)C(=O)c2ccccc2)C[C@H]2O[C@]1(C)n1c3ccccc3c3c4c(c5c6ccccc6n2c5c31)C(=O)NC4	-84.2*
CC(C)c1noc(-c2cc(=O)n(CC(=O)NCc3ccccc3)c3ccccc23)n1	26.5
Cc1ccc(S(=O)(=O)Oc2cccc(-n3cnnn3)c2)cc1	28.7
CN(C)c1cc(C(=O)Nc2ccccc2OCC2CCCCO2)ccn1 (centres undefined)	-8.1
O=C(Nc1cnn(C23CC4CC(CC(C4)C2)C3)c1)C1CC(c2c(F)cccc2Cl)=NO1 (centres undefined)	-83.6*
Cc1cccc(CN2CCC(N3CCC(C(=O)NC4CCOC4)CC3)CC2)n1 (centres undefined)	5.3
CN1CCC=C(C2CCCCN2C(=O)c2cc3ccccc3s2)C1 (centres undefined)	5.6
CCc1[nH]c2ccc(CNc3ncc(F)c(N4CCOCC4)n3)cc2c1C	-48.1
Cc1ccccc1C(=O)NCCc1csc(-c2ccc(Cl)cc2)n1	-31.6
O=C(Nc1ccccc1)OCc1cccc(COC(=O)Nc2ccccc2)c1F	-82.3*
CCN1C(=O)[C@@H]2CN(C(C)=O)C[C@H]2C12CCN(C(=O)NCCc1ccc(OC)cc1)CC2	1.4
CCn1c(-c2cc(NC(=O)c3cccnc3)n[nH]2)cc2ccc(OC)cc21	-29.6
CN(CCOc1ccc(F)cc1)C(=O)c1cc(-c2ccc(Cl)cc2)on1	-4.3
